Consider 40 molecules from ChEMBL document CHEMBL3988442, “University of Dundee, Small-Polar-MMV Screening Library” (2021).

The target in the test is AMP-activated protein kinase, AMPK (Homo sapiens) (UniProt P54646+O43741+P54619+Q9UGJ0+Q9Y478+Q13131+Q9UGI9). As to the kind of experiment: AMP-dependent Kinase enzyme assay. An in vitro enzyme assay that detects ADP turnover that is directly proportional to AMPK activity. This uses naive AMPK that is activated during the assay with MK-8722. As to conditions: 30 µM. More on the design: scale not given: direction of the effect not stated beside the values. In kind it is functional.
As for `Cc1sc2ccccc2c1S(=O)(=O)NCCNC(=O)C(C)C`, the Percent Effect is -0.0872%.

Consider `CC(C)Cc1noc(CN(C)C2CCS(=O)(=O)C2)n1` (stereo not given), for which the Percent Effect was -4.29%.

For the molecule `Cc1ncc(CNC(=O)NCc2c(F)cccc2OC(F)F)s1`, the Percent Effect stood at 6.42%.

As to `Cc1cc(CN2CCC(C3CCN(CCc4ccccc4)CC3)C2)[nH]n1` (stereo not given), the Percent Effect was -4.05%.

As for `CN1CCN(CC2(O)CCCN(S(=O)(=O)c3cn[nH]c3)CC2)CC1` (stereo not given), the Percent Effect worked out at 13%.

Turning to `O=C1CSCN1Cc1nc(-c2ccc(N3CCCCC3)cc2)no1`, the Percent Effect was determined as 2.39%.

For the molecule `O=C(NCc1csc(Br)c1)Nc1cn[nH]c1`, the Percent Effect is -3.79%.

For the molecule `COCC1(Nc2nc(C)nc3c2cnn3C)CCCC1`, the Percent Effect is -2.92%.

Regarding `Cc1ccc(F)c2c1CCCN2CC(=O)NC1CCS(=O)(=O)C1` (stereo not given), the Percent Effect was found to be 3.51%.

For the molecule `Cc1nonc1CN1CC[C@@](O)(C2CCOCC2)[C@H](C)C1`, the Percent Effect is -6.73%.

`CCC(CNC(=O)CCn1cncn1)N1CCc2ccccc2C1` (stereo not given): the Percent Effect is 1.86%.

As to `Cc1cc(C)n(C2CN(CCC(=O)NCCc3ccccc3)C2)n1`, the Percent Effect turned out to be 2.98%.

As for `CC(C)[C@H]1CN(Cc2nccn2C)C[C@@H]1NC(=O)COCC(N)=O`, the Percent Effect is 9.37%.

For `CSc1ncccc1C(=O)Nc1ccc(Cn2ccccc2=O)cc1`, the Percent Effect was -11.3%.

Take `Cc1ccc2c(C(=O)N(C)C)cc(-c3cnn(CCO)c3)nc2c1C`: the Percent Effect is 7.33%.

Regarding `COc1ccnc(CNc2nc(C)nc(C)c2C)c1`, the Percent Effect is -6.37%.

In the case of `Cc1ccc(-c2cc(C(=O)N(C)Cc3noc4c3CCCC4)[nH]n2)s1`, the Percent Effect is -10.3%.

For the molecule `CCC(C)(CC(=O)OC)NCc1cc(C)on1` (stereo not given), the Percent Effect was -1.46%.

As for `O=C(COCc1ccccc1)NCc1ccc(O)c(F)c1`, the Percent Effect worked out at 8.21%.

On to `O=C(CCCN1CCCCC1)NC(C(=O)O)c1ccc(Cl)cc1` (stereo not given), for which the Percent Effect is 6.04%.

For the molecule `CCCOc1ccccc1CCCNc1ncnc2oc(C)nc12`, the Percent Effect is 2.11%.

In the case of `CCNc1ncc(C(=O)NCc2csc(C)n2)cn1`, the Percent Effect was -2.12%.

Turning to `CC(C)c1nc(CN(C)Cc2ncccc2C(=O)O)cs1`, the Percent Effect was found to be 4.59%.

`CC(C)c1nc(CN(C)S(=O)(=O)c2cccs2)cs1`: the Percent Effect turned out to be 4.38%.

On to `CCCn1nnnc1COC(=O)C1Cc2cc(Cl)ccc2O1` (stereo not given), for which the Percent Effect is 6.63%.

Take `Cc1nsc(C(=O)NCCCc2ccccc2)n1`: the Percent Effect was found to be 1.51%.

Turning to `CCOc1ccccc1CN(C)C(=O)CN1C(=O)OC[C@@H]1C(C)C`, the Percent Effect turned out to be 5.19%.

As for `O=C1CCC2(CCOC2)CN1Cc1nncn1CCc1ccccc1` (stereo not given), the Percent Effect turned out to be 14.2%.

In the case of `O=C(Cn1nc2ccccc2n1)N1CCCC(O)(CN2CCCC2)C1` (stereo not given), the Percent Effect is -2.27%.

Turning to `CCC(=O)c1cccc(S(=O)(=O)NC(C)C#N)c1` (stereo not given), the Percent Effect is -2.44%.

As to `Cn1cc(N2CCN(c3ccc(C#N)c(Cl)c3)CC2=O)cn1`, the Percent Effect is -3.11%.

For the molecule `COc1cccc(C(=O)N2CCN(C(=O)CCCc3cn[nH]c3)CC2)c1`, the Percent Effect was -1.35%.

Take `Cc1c(F)cccc1S(=O)(=O)N(C)CC(C)O` (stereo not given): the Percent Effect was 1.59%.

On to `C[C@@H]1CN(S(=O)(=O)N2CCCC2)CC[C@@]1(O)C1CCOCC1`, for which the Percent Effect was -5.74%.

In the case of `CSCC[C@H](NC(C)=O)C(=O)N(C)Cc1ccc(-n2cccn2)cc1`, the Percent Effect is -8.05%.

In the case of `CN1CCN(CCOc2ccc(NC(=O)c3ccc[nH]3)cc2)CC1`, the Percent Effect came out at 6.53%.

As for `N#Cc1c(N)nc2c(c1-c1c[nH]nc1C1CCCCC1)COCC2`, the Percent Effect is 42.5%.

With `CNC(=O)C(C)NC(=O)c1cc(COc2ccc(OC)cc2Cl)[nH]n1` (stereo not given), the Percent Effect was -1.41%.

`CSc1nccc(N2CCC3(CCCN(Cc4ccc(F)cc4)C3)C2)n1` (stereo not given): the Percent Effect was found to be 3.61%.

As to `Cc1cnn(CCCNC(=O)NC(C)C(=O)Nc2ccccc2)c1` (stereo not given), the Percent Effect stood at 4.78%.
